In PubChem BioAssay (NCATS):
Inconclusive results are not listed. Calls of active or inactive are those of the source. Unless noted, the call rests on the fitted dose curve; in most records, active means well fitted curve in either direction with a large enough effect (not every such curve was filed as active); inconclusive means small, poorly fitted or top-dose-only effect, or another doubt; inactive means flat fitted curve, though single readings scatter.

Assays:
[1] = molecular target: Lysosomal acid glucosylceramidase (Homo sapiens) (UniProt P04062); experiment: Glucocerebrosidase-p2 (AID 348; in the data active means potency below about 10 µM; further: potency means the concentration at half of the fitted maximal effect); settings: purified GBA, blue fluorogenic substrate, 40 min
Sequence of Lysosomal acid glucosylceramidase (Homo sapiens) (P04062 whole entry, looked up): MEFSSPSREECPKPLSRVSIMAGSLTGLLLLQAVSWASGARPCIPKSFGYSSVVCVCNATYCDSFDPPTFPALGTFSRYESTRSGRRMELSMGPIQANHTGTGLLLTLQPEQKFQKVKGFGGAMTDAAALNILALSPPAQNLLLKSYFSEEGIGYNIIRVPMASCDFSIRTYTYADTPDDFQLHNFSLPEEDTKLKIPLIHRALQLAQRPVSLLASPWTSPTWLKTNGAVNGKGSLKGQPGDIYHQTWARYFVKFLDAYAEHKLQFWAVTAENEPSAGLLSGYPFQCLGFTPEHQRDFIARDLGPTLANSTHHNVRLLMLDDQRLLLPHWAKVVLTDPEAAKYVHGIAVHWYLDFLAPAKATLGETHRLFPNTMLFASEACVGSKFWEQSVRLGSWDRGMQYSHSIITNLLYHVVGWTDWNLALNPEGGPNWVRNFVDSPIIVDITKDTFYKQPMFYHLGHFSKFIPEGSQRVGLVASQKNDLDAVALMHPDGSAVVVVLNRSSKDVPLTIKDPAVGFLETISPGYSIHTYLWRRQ
Method in brief: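 Compounds titrated from 0.6 nM upwards against 0.2 nM enzyme in pH 5.9 citric acid/KH2PO4, taurocholate, tween-20; blue fluorogenic substrate 80 uM, 40 min room temperature, stopped and read Ex 365/Em 440 for AC50.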

[2] = AP1 Signaling Pathway (AID 357); settings: ME-180 AP-1-bla reporter, EGF-induced, beta-lactamase ratio, 5 h; at 7.69 µM (top of the series) unless noted;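 further: ME-180 reporter cells stimulated with EGF at its EC50 level; on the % scale 0 is the no-effect control and ±100 the full control effect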
Method in brief: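 Cells are seeded overnight, exposed to compound titrations and an EC50 level of EGF for 5 hours at 37 °C, then loaded with CCF4 dye for 2.5 hours. Beta-lactamase activity under the AP-1 element is read as a blue/green ratio.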

[3] = molecular target: Cytochrome P450 1A2 (Homo sapiens) (UniProt P05177); experiment: p450-cyp1a2 (AID 410; calls by dose curve; further: potency means the concentration at half of the fitted maximal effect;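 on activity change, negative = inhibition: -100% = full effect of reference inhibitor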); settings: recombinant CYP1A2, luciferin-ME demethylation, luminescence; series mostly up to 11.4 µM
Sequence of Cytochrome P450 1A2 (Homo sapiens) (P05177 whole entry, looked up): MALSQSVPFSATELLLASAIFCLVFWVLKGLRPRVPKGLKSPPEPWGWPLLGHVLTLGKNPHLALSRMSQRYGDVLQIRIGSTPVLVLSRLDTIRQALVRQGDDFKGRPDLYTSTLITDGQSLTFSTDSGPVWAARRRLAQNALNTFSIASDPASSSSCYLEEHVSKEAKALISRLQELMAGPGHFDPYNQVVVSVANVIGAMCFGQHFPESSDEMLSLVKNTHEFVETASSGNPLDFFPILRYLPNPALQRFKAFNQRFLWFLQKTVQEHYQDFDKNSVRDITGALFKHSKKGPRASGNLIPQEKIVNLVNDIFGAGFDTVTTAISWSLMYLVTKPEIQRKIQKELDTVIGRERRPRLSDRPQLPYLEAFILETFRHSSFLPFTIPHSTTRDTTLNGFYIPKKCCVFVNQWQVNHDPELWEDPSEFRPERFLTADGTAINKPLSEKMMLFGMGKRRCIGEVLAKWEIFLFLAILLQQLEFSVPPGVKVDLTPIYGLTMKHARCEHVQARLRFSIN
Method in brief: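 Inhibition was calculated relative to 57 uM furafylline (full inhibition). The reaction used human CYP1A2 at 20nM with Luciferin-ME at its Km, 100uM, driven by an NADPH-regenerating system for 60 min at room temperature.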

[4] = NFAT Signaling Pathway (AID 444); settings: Jurkat NFAT-bla M1, carbachol, beta-lactamase ratio, 5 h; at 7.69 µM (top of the series) unless noted;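 further: carbachol stimulus at about its EC50 of 1 µM final; on the % scale 0 is the no-effect control and ±100 the full control effect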
Method in brief: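 Read-out: CCF4 FRET ratio (460 nm/530 nm) after 1 h RT dye loading, used for %activity and AC50 from titration series. Cells: Jurkat NFAT-β-lactamase/M1 line, treated with compound plus 1 uM carbachol for 5 h, 37 °C.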

[5] = Stat Signaling Pathway (AID 446); settings: ME-180 SIE beta-lactamase reporter, IL-6 stimulated, 5 h; at 7.69 µM (top of the series) unless noted;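 further: ME-180 cervical cancer cells given 40 pM IL-6 alongside compound; SIE-controlled beta-lactamase reporter measured as 460/530 nm FRET emission ratio; on the % scale 0 is the no-effect control and ±100 the full control effect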
Method in brief: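 ME-180 cells carrying a SIE-driven beta-lactamase reporter are stimulated with 40 pM IL-6 for 5 h at 37C in the presence of compound. The 460/530 nm FRET substrate ratio is read after 2.5 h at RT. Data are normalised to 300 pM IL-6 and to 125 nM JAK inhibitor controls.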

[6] = molecular target: Glucocorticoid receptor (Homo sapiens) (UniProt P04150); experiment: GR-GFP Redistribution (AID 450;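 active means compounds whose dose series gives a full or clear partial fitted curve of increased nuclear translocation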; further: potency means the concentration at half of the fitted maximal effect); settings: U2OS GR-GFP nuclear translocation, laser cytometry, 2 h
Sequence of Glucocorticoid receptor (Homo sapiens) (P04150 whole entry, looked up, the tested form may be a part): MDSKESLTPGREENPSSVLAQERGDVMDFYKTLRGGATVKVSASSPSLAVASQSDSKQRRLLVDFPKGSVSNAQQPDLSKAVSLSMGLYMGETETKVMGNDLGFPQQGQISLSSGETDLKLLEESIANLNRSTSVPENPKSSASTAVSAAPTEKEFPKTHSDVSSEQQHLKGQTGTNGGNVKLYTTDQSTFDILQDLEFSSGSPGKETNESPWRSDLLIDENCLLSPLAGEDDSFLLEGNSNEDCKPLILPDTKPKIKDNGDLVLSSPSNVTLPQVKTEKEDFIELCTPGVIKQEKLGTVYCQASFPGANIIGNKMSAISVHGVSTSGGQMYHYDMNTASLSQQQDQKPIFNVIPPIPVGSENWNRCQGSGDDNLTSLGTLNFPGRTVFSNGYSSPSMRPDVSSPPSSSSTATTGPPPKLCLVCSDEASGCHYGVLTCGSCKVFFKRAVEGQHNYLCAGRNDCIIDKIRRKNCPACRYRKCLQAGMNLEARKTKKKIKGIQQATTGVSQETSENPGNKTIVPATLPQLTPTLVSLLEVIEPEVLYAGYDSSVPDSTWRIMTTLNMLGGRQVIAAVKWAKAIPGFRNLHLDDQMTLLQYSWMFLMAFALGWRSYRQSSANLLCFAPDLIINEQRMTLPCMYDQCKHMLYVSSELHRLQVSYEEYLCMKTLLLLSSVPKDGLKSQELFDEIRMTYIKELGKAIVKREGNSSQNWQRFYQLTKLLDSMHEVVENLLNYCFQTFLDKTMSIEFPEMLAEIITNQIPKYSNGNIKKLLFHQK

[7] = molecular target: Glucocorticoid receptor (Homo sapiens) (UniProt P04150); experiment: GR-EFC Redistribution (AID 451; calls by dose curve; further: potency means the concentration at half of the fitted maximal effect); settings: CHO-K1 GR-EFC translocation, beta-gal luminescence, 2 h
Method in brief: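 Translocation of GR-ED fusion to nuclear EA restores b-gal, read by luminescence after 1 h room-temperature detection. Engineered CHO-K1 biosensor cells, 1,000/well, exposed 2 h at 37 C to titrations up to 46 uM final.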

[8] = molecular target: Mitogen-activated protein kinase 10 (Mus musculus) (UniProt Q61831); experiment: JNK3 AlphaScreen Assay (AID 530); settings: JNK3 lysate, c-Jun phosphorylation; series mostly up to 11.4 µM;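 further: kinase came from lysate of stimulated human HepG2 cells; signal reports phosphorylation of biotinylated GST-cJun 1-79 at Ser73 with 10 µM ATP; on the % scale 0 is the no-effect control and ±100 the full control effect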
Method in brief: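 Room-temperature AlphaScreen kinase assay; pre-activated HepG2 lysate as JNK3 source, biotin-GST-cJun(1-79) substrate, 10 uM ATP, compound 15 min preincubation.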

[9] = molecular target: 3',5'-cyclic-AMP phosphodiesterase 4B (Homo sapiens) (UniProt Q07343); experiment: qHTS Assay for Inhibitors of PDE-IV (AID 607; active means well fitted activation curve with a large enough effect in the main read-out, with a control signal flat, not every such curve was filed as active; further: % of control where 0% means no effect); settings: HEK293 ACTOne CNG channel cells, membrane potential fluorescence; series mostly up to 22.9 µM
Sequence of 3',5'-cyclic-AMP phosphodiesterase 4B (Homo sapiens) (Q07343 whole entry, looked up): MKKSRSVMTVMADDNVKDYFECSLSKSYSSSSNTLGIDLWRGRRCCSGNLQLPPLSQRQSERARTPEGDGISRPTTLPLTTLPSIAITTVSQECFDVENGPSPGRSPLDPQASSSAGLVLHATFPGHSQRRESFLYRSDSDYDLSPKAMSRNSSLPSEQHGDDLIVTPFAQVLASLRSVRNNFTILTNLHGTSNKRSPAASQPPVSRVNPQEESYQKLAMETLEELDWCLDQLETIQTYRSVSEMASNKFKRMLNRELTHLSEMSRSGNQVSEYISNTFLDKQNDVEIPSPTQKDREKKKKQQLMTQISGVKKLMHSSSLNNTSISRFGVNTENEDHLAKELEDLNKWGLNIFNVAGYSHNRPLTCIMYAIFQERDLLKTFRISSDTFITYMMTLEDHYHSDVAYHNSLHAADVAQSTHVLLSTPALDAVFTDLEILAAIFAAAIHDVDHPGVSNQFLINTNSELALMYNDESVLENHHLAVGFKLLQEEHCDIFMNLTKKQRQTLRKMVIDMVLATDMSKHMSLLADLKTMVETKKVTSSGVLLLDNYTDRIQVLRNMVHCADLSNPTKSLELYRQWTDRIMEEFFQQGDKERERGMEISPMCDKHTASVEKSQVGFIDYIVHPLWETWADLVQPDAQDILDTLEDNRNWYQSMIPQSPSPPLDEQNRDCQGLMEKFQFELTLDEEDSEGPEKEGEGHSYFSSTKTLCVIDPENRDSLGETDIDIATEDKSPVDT
Method in brief: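 HEK293 ACTOne cells with CNG channel (1000/well), endogenous PDE4; membrane potential dye, compounds up to 22.9 uM final. Fluorescence Ex 535/Em 590; RO 20-1724 (100 uM final) as reference.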

[10] = molecular target: Cytochrome P450 2C9 (Homo sapiens) (UniProt P11712); experiment: qHTS Assay for Inhibitors and Substrates of Cytochrome P450 2C9 (AID 883; active means well fitted curve in the direction sought with a large enough effect; an effect the other way counts as inactive or inconclusive; further: nearly all actives have a fitted effect of over 60% in size; further: potency means the concentration at half of the fitted maximal effect); settings: recombinant CYP2C9, luciferin-H luminescence, 60 min; series mostly up to 11.4 µM
Sequence of Cytochrome P450 2C9 (Homo sapiens) (P11712 whole entry, looked up): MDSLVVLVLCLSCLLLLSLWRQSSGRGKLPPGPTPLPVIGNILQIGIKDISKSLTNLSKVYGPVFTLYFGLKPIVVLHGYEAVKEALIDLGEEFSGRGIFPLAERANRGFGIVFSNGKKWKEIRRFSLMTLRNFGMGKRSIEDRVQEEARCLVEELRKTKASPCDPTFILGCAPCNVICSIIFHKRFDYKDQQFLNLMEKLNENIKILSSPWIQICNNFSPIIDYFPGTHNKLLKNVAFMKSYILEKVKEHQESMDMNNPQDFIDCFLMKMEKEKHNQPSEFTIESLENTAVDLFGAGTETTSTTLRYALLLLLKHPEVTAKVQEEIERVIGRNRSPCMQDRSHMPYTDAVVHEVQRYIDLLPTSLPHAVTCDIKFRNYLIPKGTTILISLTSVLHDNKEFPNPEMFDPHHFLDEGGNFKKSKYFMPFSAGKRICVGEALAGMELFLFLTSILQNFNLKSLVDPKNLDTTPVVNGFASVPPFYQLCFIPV
Method in brief: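 Inhibition of CYP2C9 is scored as loss of luminescence, with 57uM sulphaphenazole defining 100% inhibition. Substrate Luciferin-H is used at 100uM, equal to its KM; enzyme at 10nM in 25mM KPO4, 60 min at 37C with NADPH regeneration.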

[11] = molecular target: Cytochrome P450 3A4 (Homo sapiens) (UniProt P08684); experiment: qHTS Assay for Inhibitors and Substrates of Cytochrome P450 3A4 (AID 884; active means well fitted curve in the direction sought with a large enough effect; an effect the other way counts as inactive or inconclusive; further: potency means the concentration at half of the fitted maximal effect; nearly all actives have a fitted effect of over 50% in size); settings: recombinant CYP3A4, Luciferin-PPXE luminescence; series mostly up to 57.1 µM
Sequence of Cytochrome P450 3A4 (Homo sapiens) (P08684 whole entry, looked up): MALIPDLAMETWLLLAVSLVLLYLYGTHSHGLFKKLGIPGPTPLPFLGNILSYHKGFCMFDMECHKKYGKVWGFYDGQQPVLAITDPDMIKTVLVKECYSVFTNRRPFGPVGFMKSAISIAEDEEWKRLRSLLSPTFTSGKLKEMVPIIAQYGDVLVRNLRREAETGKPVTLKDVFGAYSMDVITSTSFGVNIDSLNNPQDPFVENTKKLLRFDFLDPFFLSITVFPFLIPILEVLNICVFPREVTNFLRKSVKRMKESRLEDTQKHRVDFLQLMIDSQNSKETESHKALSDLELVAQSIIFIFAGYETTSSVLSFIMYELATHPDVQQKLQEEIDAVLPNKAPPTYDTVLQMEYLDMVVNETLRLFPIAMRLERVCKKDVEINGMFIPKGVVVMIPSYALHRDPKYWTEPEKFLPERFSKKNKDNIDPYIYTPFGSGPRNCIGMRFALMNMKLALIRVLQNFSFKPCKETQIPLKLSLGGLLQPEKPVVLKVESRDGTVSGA
Method in brief: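 20 nM human CYP3A4 with 25 uM Luciferin-PPXE (at KM) in 200 mM KPO4, preincubated 10 min with compound; NADPH regeneration started a 60 min RT reaction. Luciferin detected by luminescence, normalized to 57 uM ketoconazole as full inhibition.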

[12] = molecular target: Cytochrome P450 3A4 (Homo sapiens) (UniProt P08684); experiment: qHTS Assay for Activators of Cytochrome P450 3A4 (AID 885; active means well fitted curve in the direction sought with a large enough effect; an effect the other way counts as inactive or inconclusive; further: nearly all actives have a fitted effect of over 65% in size); settings: recombinant CYP3A4, Luciferin-PPXE luminescence, 60 min; series mostly up to 11.4 µM
Method in brief: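 Human CYP3A4 (20 nM) with Luciferin-PPXE at 25 uM (its KM) in 200 mM KPO4; 10 min compound preincubation, then NADPH regeneration and 60 min reaction at RT. Luciferin read by luminescence; normalized to 57 uM ketoconazole full inhibition.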

Nc1[nH]c(=O)nc2c1ncn2[C@H]1O[C@@H](CO)[C@@H](O)[C@@H]1O
inactive: Potency [1] > 11.4 µM | activity change, negative = inhibition [2] -9.66% | Potency [3] | activity change, negative = inhibition [4] 15.7% | activity, negative = inhibition [5] 17.5% | Potency [6] > 46 µM | Potency [7] > 9.22 µM | Potency [8] | Potency [9]

Cc1ccc(-[n+]2cc(=O)o[nH]2)cc1
active: Potency [3] 3.98 µM
inactive: Potency [1] > 11.4 µM | activity change, negative = inhibition [2] 4.74% | activity change, negative = inhibition [4] -24.7% | activity, negative = inhibition [5] 12.6% | Potency [6] > 46 µM | Potency [7] > 9.22 µM | Potency [8] | Potency [9]

C1CCN(CC[C@@H]2CCCCN2)CC1
inactive: Potency [1] > 11.4 µM | activity change, negative = inhibition [2] 12.5% | Potency [3] | activity change, negative = inhibition [4] 8.93% | activity, negative = inhibition [5] -0.348% | Potency [6] > 46 µM | Potency [7] > 9.22 µM | Potency [8] | Potency [9]

C[C@@H](N=C(N)N)C(=O)O
inactive: Potency [1] > 11.4 µM | activity change, negative = inhibition [2] -6.66% | Potency [3] | activity change, negative = inhibition [4] 16.8% | activity, negative = inhibition [5] -6.68% | Potency [6] > 46 µM | Potency [7] > 9.22 µM | Potency [8] | Potency [9]

Nc1nc(N)c(CCCCc2ccccc2)c(N)n1
inactive: Potency [1] > 11.4 µM | activity change, negative = inhibition [2] 17.9% | activity change, negative = inhibition [3] -0.2% [at 2.29 µM] | activity change, negative = inhibition [4] 2.59% | activity, negative = inhibition [5] 1.49% | Potency [6] > 46 µM | Potency [7] > 9.22 µM | Potency [8] | Potency [9]

Cc1[nH]c2ccccc2c1-c1cc(-c2cc(-c3c(C)[nH]c4ccccc34)on2)no1
inactive: Potency [1] > 11.4 µM | activity change, negative = inhibition [2] 5.07% | activity change, negative = inhibition [4] -7.58% | activity, negative = inhibition [5] -1.93% | Potency [6] > 46 µM | Potency [7] > 9.22 µM | Potency [8] | Potency [9] | Potency [10]
active: Potency [3] 0.398 µM

O=C(O)c1cscc1Cc1cccs1
inactive: Potency [1] > 11.4 µM | activity change, negative = inhibition [2] -0.132% | Potency [3] | activity change, negative = inhibition [4] -2.63% | activity, negative = inhibition [5] 5.79% | Potency [6] > 46 µM | Potency [7] > 9.22 µM | Potency [8] | Potency [9] | Potency [10]

Nc1nc(-c2cccnc2)cc(-c2cc(-c3cccnc3)nc(N)n2)n1
inactive: Potency [1] > 11.4 µM | activity change, negative = inhibition [2] 16.4% | activity change, negative = inhibition [3] -15.9% [at 2.29 µM] | activity change, negative = inhibition [4] 12.8% | activity, negative = inhibition [5] 1.62% | Potency [6] > 46 µM | Potency [7] > 9.22 µM | Potency [8] | Potency [9]

O=C(O)[C@@H]1[C@@H](C(=O)NCc2ccccn2)[C@@H]2C=C[C@@H]1O2
inactive: Potency [1] > 11.4 µM | activity change, negative = inhibition [2] -9.66% | activity change, negative = inhibition [3] -0.1% [at 2.29 µM] | activity change, negative = inhibition [4] -3.89% | activity, negative = inhibition [5] -3.58% | Potency [6] > 46 µM | Potency [7] > 9.22 µM | Potency [8] | Potency [9]

C[C@@](O)(CNS(=O)(=O)c1ccccc1)c1ccccc1
inactive: Potency [1] > 11.4 µM | activity change, negative = inhibition [2] 0.078% | Potency [3] | activity change, negative = inhibition [4] 3.96% | activity, negative = inhibition [5] -0.864% | Potency [6] > 46 µM | Potency [7] > 9.22 µM | Potency [8] | Potency [9]

Cn1c(=O)c2[nH]c(COCc3nc4c([nH]3)c(=O)n(C)c(=O)n4C)nc2n(C)c1=O
inactive: Potency [1] > 11.4 µM | activity change, negative = inhibition [2] 6.66% | activity change, negative = inhibition [3] 4.5% [at 2.29 µM] | activity change, negative = inhibition [4] 5.77% | activity, negative = inhibition [5] -2.27% | Potency [6] > 46 µM | Potency [7] > 9.22 µM | Potency [8] | Potency [9]

O=NN(Cc1ccc(Cl)cc1)[C@@H](C(=O)O)c1ccccc1
inactive: Potency [1] > 11.4 µM | activity change, negative = inhibition [2] 15.1% | activity change, negative = inhibition [4] -4.59% | activity, negative = inhibition [5] 0.591% | Potency [6] > 46 µM | Potency [7] > 9.22 µM | Potency [8] | Potency [9]
active: Potency [3] 5.01 µM

COc1ccc(/C=C(\C#N)C(N)=O)c(OC)c1
inactive: Potency [1] > 11.4 µM | activity change, negative = inhibition [2] 2.38% | activity change, negative = inhibition [4] 17.1% | activity, negative = inhibition [5] 3.37% | Potency [6] > 46 µM | Potency [7] > 9.22 µM | Potency [8] | Potency [9] | Potency [10] | Potency [12]
active: Potency [3] 1.58 µM | Potency [11] 2.51 µM

CC(CCC(=O)O)(c1cc(Br)c(O)c(Br)c1)c1cc(Br)c(O)c(Br)c1
active: Potency [10] 3.16 µM
inactive: Potency [1] > 11.4 µM | activity change, negative = inhibition [2] 17.5% | activity change, negative = inhibition [3] -17.9% [at 2.29 µM] | activity change, negative = inhibition [4] 3.8% | activity, negative = inhibition [5] 0.505% | Potency [6] > 46 µM | Potency [7] > 9.22 µM | Potency [8] | Potency [9]

CC(C)(C)c1ccc(OC(=O)Nc2ccc(O)c(C(=O)O)c2)cc1
inactive: Potency [1] > 11.4 µM | activity change, negative = inhibition [2] -0.0209% | activity change, negative = inhibition [3] 6.5% [at 2.29 µM] | activity change, negative = inhibition [4] 6.49% | activity, negative = inhibition [5] 0.0223% | Potency [6] > 46 µM | Potency [7] > 9.22 µM | Potency [8] | Potency [9]
